DT40 TDP1 CPT – DT40-hTDP1 cell growth loss with CPT | chicken DT40 Tdp1-/-;hTDP1 cells + 20 nM CPT, ATP luminescence, 48 h | Potency, µM (series often up to 46.2 µM), without a hit: top-dose activity change, negative = growth inhibition, hits mostly inhibitors | hit rate 12% among 420,000 | AID 686979; also: nearly all actives have a fitted effect of over 55% in size
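Chicken DT40 Tdp1-/- cells complemented with human TDP1, 400 cells/well, exposed to compounds plus 20 nM camptothecin for at least 48 h at 37 C; viability read as ATP content by CellTiter-Glo luminescence.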
KB-3-1 cytotox – KB-3-1 parental cell cytotoxicity; KB-3-1 viability, CellTiter-Glo ATP luminescence, 72 h; hit rate 1.4% among 400,000; Potency, µM (highest dose often 46.1 µM), most hits filed as cytotoxic; also: nearly all actives have a fitted effect of over 60% in size
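Luminescent ATP read-out (CellTiter-Glo) measures survival of drug-naive KB-3-1 cells after 72 h compound exposure at 37 °C. Titration series was screened from lowest to highest concentration, with DMSO vehicle plates as background controls.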
HT1080NT lethal – kills 2HG-producing HT-1080-NT fibrosarcoma cells | HT-1080-NT fibrosarcoma viability, CellTiter-Glo ATP luminescence, 48 h | Potency, µM (highest dose often 46.1 µM), inactives show top-dose activity, negative = less viability, actives largely listed as cytotoxic | hit rate 1.6% among 360,000;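 also: NT is the 2HG producing partner of a matched IDH1 knockdown line; 0% = DMSO-treated cells and -100% = media-only wells without cells; nearly all actives have a fitted effect of over 55% in size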
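Read-out is CellTiter-Glo luminescence after 10 minutes at room temperature, following 48 hours' compound treatment of HT-1080-NT cells (750 cells/well, RPMI, 5% FBS, 37 degrees C).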
KB-V1 cytotox – kills drug-selected multidrug resistant KB-V1 cells. KB-V1 MDR cells viability, CellTiter-Glo, 72 h. Potency, µM (doses to about 46.1 µM), most hits filed as cytotoxic. hit rate 3.4% among 400,000; also: nearly all actives have a fitted effect of over 60% in size
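Luminescent ATP read-out (CellTiter-Glo, 10 min) measures survival of drug-selected KB-V1 MDR cells after 72 h, 37 degrees C compound exposure. Medium: phenol-red-free DMEM, 10% FBS. Values from fitted concentration-response curves.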
DT40 TDP1 no CPT – qHTS for Inhibitors of human tyrosyl-DNA phosphodiesterase 1 (TDP1): qHTS in cells in absence of CPT | DT40 Tdp1-/- hTDP1 cells, no CPT, ATP luminescence, 48 h | Potency, µM (top dose mostly 46.2 µM), without a hit: top-dose activity change, negative = growth inhibition, actives largely listed as inhibitors | hit rate 15% among 420,000 | AID 686978, 2013; also: nearly all actives have a fitted effect of over 55% in size
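Growth of hTDP1-complemented DT40 Tdp1-knockout cells is measured by ATP luminescence after at least 48 hr compound exposure at 37 °C, with DMSO substituting for the 20 nM CPT used in the parallel screen.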
HT1080 IDH1KD tx – toxicity to HT-1080 IDH1 knockdown cells (counter line); hit rate 2% among 360,000; HT-1080 IDH1 knockdown viability, ATP luminescence, 48 h; Potency, µM (titrated, usually from 46.1 µM), without a hit: at the highest dose activity, negative = toxicity, hits mostly cytotoxic;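 also: 0% = DMSO wells and -100% = cell-free medium wells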
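Using the IDH1-knockdown HT-1080 line run in the same batch and compound series as the NT line, viability after 48 h at 37 °C was determined by CellTiter-Glo luminescence and expressed as % activity.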
* marks the source's active call; other numbers are inactive results; i = inactive; ? = inconclusive; . = no result shown; [ ] = another dose, or the depositor's remark. An excerpt weighted towards active compounds, which were near 19% of everything screened. Calls follow the shape of the dose curve; as a rule, active = well fitted curve in the direction sought with a large enough effect; inconclusive = small, poorly fitted or top-dose-only effect, or another doubt; inactive = no such curve, though single readings can be large; an effect the other way counts as inactive or inconclusive. Unless noted, % is scaled to controls: 0 for no effect and ±100 for the full control effect; potency is read from the fitted curve at half-maximal effect.

SMILES	DT40 TDP1 CPT	KB-3-1 cytotox	HT1080NT lethal	KB-V1 cytotox	DT40 TDP1 no CPT	HT1080 IDH1KD tx
CCOc1ccc(NC(=O)C2C(C(=O)O)C3(Cl)C(Cl)=C(Cl)C2(Cl)C3(Cl)Cl)cc1 (stereo not drawn)	-3.4%	i	-24.6%	i	4.3%	-2.4%
COCc1ccc(C(=O)Nc2cccc(S(=O)(=O)N(C)c3ccccc3)c2)cc1	18.4µM*	i	6.51µM*	?	18.4µM*	-15.5%
CCOc1ccccc1C(=O)NC(C(=O)NCc1ccccc1OC)C(C)C (stereo not drawn)	?	i	9.3%	?	16.4µM*	8.0%
O=C(CCCCCCC(=O)Nc1ccccc1)NO	0.422µM*	8.2µM*	.	1.3µM*	0.596µM*	.
C(=C\c1ccnc2ccccc12)/c1ccc(N2CCOCC2)cc1	1.78µM*	?	.	i	1.26µM*	.
COc1ccc(-c2cn(-c3ccc(C)cc3C)c(=S)[nH]2)cc1OC	?	i	-2.4%	i	20.6µM*	-5.8%
Cc1cc([N+](=O)[O-])ccc1NCc1cccc2ccccc12	?	i	?	13µM*	15.8µM*	-0.8%
Cc1cccc(NC(=O)COc2ccc3oc4c(c3c2)CCCC4)c1	16.4µM*	i	.	?	18.4µM*	.
O=C(CN1C(=O)NC2(CCCC2)C1=O)Nc1cc(Cl)ccc1N1CCOCC1	3.5%	i	1.6%	?	5.6%	0.7%
COc1coc(/C=C/C(=O)O)cc1=O	-2.3%	i	17.9%	i	-14.6%	17.3%
C/C(=N\NC(=O)c1ccn(C)n1)c1ccc(NC(=O)C2CCC2)cc1	?	?	0.5%	i	2.8%	-6.6%
Clc1ccc(-c2cnc3n2CCCCC3)cc1	14.6µM*	i	-5.0%	i	9.2µM*	-18.8%
Cc1ccsc1C(=O)NNC(=O)c1cccc(S(=O)(=O)N2CCCC2)c1	?	i	0.6%	i	?	19.7%
Cc1nc2c(OCc3ccc(Cl)cc3)cccn2c1N(C)C(=O)CCC1CCCC1	14.6µM*	?	14.5%	?	23.1µM*	18.2%
O=S(=O)(c1ccc(-c2csc(=Nc3ccc(OC(F)(F)Cl)cc3)n2CCCO)cc1)N1CCCC1	2.91µM*	.	.	.	2.31µM*	.
O=C(Nc1cccc2ccccc12)c1cc2c(cc1Br)OCO2	?	i	-8.2%	i	?	1.9%
N#Cc1c(C(F)(F)F)cc(-c2ccccc2)nc1SCCN1CCOCC1	20.6µM*	i	-1.5%	i	?	0.0%
O=C(N/N=C/c1ccc2c(c1)OCO2)C1CC1	-7.9%	i	-1.5%	i	-3.9%	9.4%
O=[N+]([O-])c1cc(Cl)ccc1Sc1cccc2cccnc12	-6.2%	i	3.5%	i	-19.8%	-0.7%
COc1cc(-c2noc(CCC(=O)Nc3cc(C)ccc3C)n2)cc(OC)c1OC	18.4µM*	i	.	i	11.6µM*	.
CCN(CC(=O)Nc1cc(Cl)ccc1C)C(=O)c1cc([N+](=O)[O-])ccc1N1CCOCC1	-12.6%	i	-3.9%	?	-20.0%	-7.4%
COc1cccc(/C=c2\s/c(=C\C(=O)C(C)(C)C)[nH]c2=O)c1	?	?	-17.0%	14.6µM*	?	-4.4%
Cc1ccnc(NC(=O)Nc2ccc3c(c2)OCO3)c1	4.7%	i	16.4%	i	16.3%	-4.3%
CCN(Cc1ccccc1)Cc1c(O)ccc2c(=O)c(-c3ccccc3Cl)coc12	0.0%	i	.	i	-10.4%	.
CCN(CC)C(=O)CCCOc1ccc(Cl)cc1Cl	?	i	1.2%	i	?	1.1%
SMILES	DT40 TDP1 CPT	KB-3-1 cytotox	HT1080NT lethal	KB-V1 cytotox	DT40 TDP1 no CPT	HT1080 IDH1KD tx
CCOc1ccccc1C(=O)NC(CO)C(=O)O (stereo not drawn)	-2.3%	i	2.1%	?	-12.0%	1.8%
O=C(Nc1cccnc1Cl)c1ccc(Cl)cc1	16.6%	i	20.0%	i	1.0%	18.0%
Cc1cc(NC(=O)c2oc3c(c2C)-c2[nH]ncc2CC3)ccc1Br	?	.	.	.	18.4µM*	.
O=c1[nH]c2cc3c(cc2cc1C(c1nnnn1CC1CCCO1)N1CCCCCC1)OCCO3 (stereo not drawn)	?	i	-4.8%	i	14.6µM*	5.1%
CC1(C(=O)Nc2cnc3ccccc3c2)CCN1C(=O)c1ccccc1CCc1ccccc1 (stereo not drawn)	?	?	?	18.4µM*	?	?
Cc1ccc(C(=O)N2CCCC(Nc3ccc(C(C)C)cc3)C2)cn1 (stereo not drawn)	?	i	3.7%	i	-25.5%	-0.9%
CN(C)S(=O)(=O)n1cc(/C=C(\NC(=O)c2ccccc2F)C(=O)NCCN2CCOCC2)c2ccccc21	?	i	0.1%	i	11.6µM*	2.0%
CC[C@@H]1CCCCc2ccccc2[C@@H](C(=O)C[C@@H](O)CC(C)=O)OC1=O	-13.9%	i	15.8%	i	-19.0%	9.9%
COc1ccc(C(=S)N2CCN(c3ccccc3Cl)CC2)cc1OC	?	i	-9.7%	i	16.4µM*	-4.2%
O=C(CSCc1nc2ccccc2[nH]1)N1CCN(c2ccc(F)cc2)CC1	23.1µM*	i	-0.4%	i	18.4µM*	?
CO[C@@H]1CN(C)C(=O)c2cc(NC(=O)NC3CCCCC3)ccc2OC[C@@H](C)N(CCc2ccccc2)C[C@@H]1C	16.4µM*	i	?	i	?	?
Cc1ccccc1N/C(SCc1ccc(Cl)cc1)=C(/C#N)C(=O)NCc1ccco1	-14.1%	?	?	11.6µM*	?	?
